# Reference: PubChem BioAssay (NCATS)
# Inconclusive results are not listed. Entries that show only a call come without a potency. Activity calls are given as the source filed them. Unless noted, calls come from the whole dose curve; as a rule, active = well fitted curve in the direction sought with a large enough effect; inconclusive = small, poorly fitted or top-dose-only effect, or another doubt; inactive = no such curve, though single readings can be large; an effect the other way counts as inactive or inconclusive.
# How the values were obtained:
# [1] = Confirmation and Secondary Assay for Modulators of Hemoglobin Beta Chain Splicing at IVS2 654 locus (AID 910);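 note: HeLa cells stably carrying EGFP split by mutant beta-globin IVS2-654 intron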
# Outline: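 HeLa cells stably expressing EGFP interrupted by β-globin IVS2-654 intron, seeded overnight in Opti-MEM/2% FCS, then treated 2 days at 37 °C. Restored splicing read as total peak GFP intensity per well by laser scanning cytometry (488 nm excitation, 500–520 nm emission); 500 nM antisense PNA as control.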
# [2] = qHTS Assay for Identification of Small Molecule Agonists for Thrombopoietin (TPO) Signaling Pathway (AID 917)
# Outline: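 Luminescence from a Glycoprotein IIb promoter–driven luciferase reporter served as read-out in murine Ba/F3 cells carrying the human TPO receptor. Cells, deprived of IL-3 overnight, received compounds with 26 pM TPO and were incubated 24 hrs at 37 C.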
# [3] = Confirmation and Secondary Assay for Modulators of Hemoglobin Beta Chain Splicing at IVS2 705 locus (AID 930);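 note: HeLa cells stably expressing the EGFP-705 splicing reporter; GFP fluorescence per well restored by corrected splicing of the IVS2-705 intron in EGFP; series mostly up to about 46 µM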
# Outline: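 Secondary splice-site specificity test uses HeLa expressing CMV-driven EGFP interrupted by IVS2-705; cells were treated 2 days at 37C with 500 nM antisense PNA as positive control.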
# [4] = target: Pyruvate kinase (Leishmania mexicana) (UniProt Q27686); assay: qHTS Validation Assay for Inhibitors of Leishmania Mexicana Pyruvate Kinase (AID 945)
# Outline: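 Read-out: luminescence from PKLight stop/detection reagent, data normalized to DMSO. Reaction: 0.2 nM E451W LmPYK, 0.5 mM PEP, 0.1 mM ADP, pH 7.2, 1 h room temperature.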
# [5] = target: Muscarinic acetylcholine receptor M1 (Rattus norvegicus) (UniProt P08482); assay: qHTS Assay for Antagonists of Acetylcholine Muscarinic M1 Receptor: Kinetic Measurement of Intracellular Calcium Response (AID 943);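 note: Fluo-4 calcium signal as peak divided by basal fluorescence over 4 min; series mostly up to about 35 µM; nearly all actives have a fitted effect of over 75% in size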
# Outline: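 CHO cells stably expressing rat M1 were loaded with no-wash Fluo-4 dye for 1 h at 37C, pre-incubated 10 min with compound, then challenged with EC80 carbachol (100 nM final); kinetic calcium read 4 min, peak/basal ratio.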
# [6] = target: Muscarinic acetylcholine receptor M1 (Rattus norvegicus) (UniProt P08482); assay: qHTS Assay for Antagonists of Acetylcholine Muscarinic M1 Receptor: Measurement of IP-One Response (AID 944); note: nearly all actives have a fitted effect of over 75% in size
# Outline: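 CHO cells expressing rat M1 receptor, recovered overnight, were pre-incubated 10 min with compound, then stimulated 30 min with carbachol at EC80 (200 nM) in LiCl-containing buffer, pH 7.4. IP1 accumulation was read by HTRF (620/665 nm).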
# [7] = MultiTox-Fluor Cytotoxicity Assay - LYMP1-001 - Dead Cells (AID 946);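 note: cells exposed to compound for 16 h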
# Outline: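 In this qHTS, 15 uM tetraoctylammonium bromide defined 100% and DMSO defined basal activity. Lymphoblastoid cells (LYMP1-001, 2500 per well) received compound for 16 hr at 37 C before a fluorogenic dead-cell substrate readout at 485/520 nm.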
# [8] = Cell Viability - LYMP2-001 (AID 921);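 note: series mostly up to about 92 µM; cells exposed to compound for 24 h at 37 °C; nearly all actives have a fitted effect of over 70% in size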
# Outline: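 Steps: seed 2500 lymphoblastoid cells/well; 5 hr, 37 C; add compound; 24 hr, 37 C; CellTiter-Glo reagent, 30 min room temperature; read luminescence. Concentration-response modeled by Hill equation for AC50.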
# [9] = qHTS Assay for Identification of Small Molecule Agonists for Hypoxia Response Element Signaling Pathway (AID 914; active = well fitted activation curve with a large enough effect in the signal ratio, with a control signal flat, not every such curve was filed as active; the % refers to the signal ratio; note: potency is the fitted concentration of half-maximal effect); conditions: ME-180 (cervical carcinoma) HRE-bla reporter, beta-lactamase ratio, CoCl2, 17 h; activation: active compounds read high
# Outline: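 qHTS titration; ME-180 HRE-bla cells; EC50 CoCl2 co-treatment, 17 h at 37 degrees Celsius; CCF4 dye, ex 405nm, em 460nm and 530nm; %Activity from ratio; AC50.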
# Chain of Pyruvate kinase (Leishmania mexicana) (Q27686 2-499 E452W): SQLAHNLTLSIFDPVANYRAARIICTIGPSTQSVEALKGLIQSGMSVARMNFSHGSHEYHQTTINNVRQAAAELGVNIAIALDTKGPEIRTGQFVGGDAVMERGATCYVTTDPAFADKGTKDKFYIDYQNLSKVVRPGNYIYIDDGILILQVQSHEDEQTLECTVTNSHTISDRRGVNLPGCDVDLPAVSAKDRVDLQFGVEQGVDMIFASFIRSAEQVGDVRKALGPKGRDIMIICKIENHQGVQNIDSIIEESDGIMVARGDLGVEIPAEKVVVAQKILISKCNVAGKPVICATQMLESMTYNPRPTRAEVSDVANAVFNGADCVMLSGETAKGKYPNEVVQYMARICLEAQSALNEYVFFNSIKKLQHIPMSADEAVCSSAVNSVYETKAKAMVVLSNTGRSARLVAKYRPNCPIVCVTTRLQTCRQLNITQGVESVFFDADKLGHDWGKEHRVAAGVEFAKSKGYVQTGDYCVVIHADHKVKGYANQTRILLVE
# Chain of Muscarinic acetylcholine receptor M1 (Rattus norvegicus) (P08482 whole entry, looked up): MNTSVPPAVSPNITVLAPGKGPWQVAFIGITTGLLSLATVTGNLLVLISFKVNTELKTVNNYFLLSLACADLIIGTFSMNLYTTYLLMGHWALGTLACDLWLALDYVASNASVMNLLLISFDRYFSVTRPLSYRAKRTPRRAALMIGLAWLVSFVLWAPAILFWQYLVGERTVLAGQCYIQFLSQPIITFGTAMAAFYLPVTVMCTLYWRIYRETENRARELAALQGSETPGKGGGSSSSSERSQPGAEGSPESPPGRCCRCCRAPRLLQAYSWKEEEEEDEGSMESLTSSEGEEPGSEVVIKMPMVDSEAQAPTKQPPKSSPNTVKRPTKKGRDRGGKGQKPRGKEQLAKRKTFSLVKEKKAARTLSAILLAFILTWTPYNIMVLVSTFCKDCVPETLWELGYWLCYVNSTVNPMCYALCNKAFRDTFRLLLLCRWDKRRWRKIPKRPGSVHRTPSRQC
smiles,measurement,setting,value
NNCCc1ccccc1,Potency,[1],inactive
same,outcome,[2],inactive
same,Potency,[3],inactive
same,outcome,[4],inactive
CCCc1nn(C)c2c(=O)[nH]c(-c3cc(S(=O)(=O)N4CCN(C)CC4)ccc3OCC)nc12,Potency,[1],inactive
same,Potency,[3],inactive
O=NN(CCCl)C(=O)NCCCl,Potency,[1],inactive
same,outcome,[2],inactive
same,Potency,[3],inactive
same,outcome,[4],inactive
CC(C[N+](C)(C)C)OC(N)=O (stereo not given),Potency,[1],inactive
same,Potency,[3],inactive
CCCCNc1cc(C(=O)O)cc(S(N)(=O)=O)c1Oc1ccccc1,Potency,[1],inactive
same,outcome,[2],inactive
same,Potency,[3],inactive
same,Potency,[5],inactive
same,Potency,[6],inactive
same,outcome,[4],inactive
CC(C)(C)NCC(O)c1ccc(O)c(CO)c1 (stereo not given),Potency,[1],inactive
same,Potency,[3],inactive
Cc1cc2c(C(C)C)c(O)c(O)c(C=O)c2c(O)c1-c1c(C)cc2c(C(C)C)c(O)c(O)c(C=O)c2c1O,Potency,[1],inactive
same,Potency,[3],inactive
CCn1cc(C(=O)O)c(=O)c2cc(F)c(N3CCNC(C)C3)c(F)c21 (stereo not given),Potency,[1],inactive
same,Potency,[3],inactive
NC(N)=NC(=O)c1nc(Cl)c(N)nc1N,Potency,[1],inactive
same,outcome,[2],inactive
same,Potency,[3],inactive
same,outcome,[4],inactive
same,outcome,[7],inactive
CCCC(CCC)C(=O)O,Potency,[1],inactive
same,outcome,[2],inactive
same,Potency,[8],inactive
same,Potency,[3],inactive
same,outcome,[4],inactive
same,outcome,[7],inactive
Cc1ccc(N(CC2=NCCN2)c2cccc(O)c2)cc1,Potency,[1],inactive
same,outcome,[2],inactive
same,Potency,[3],inactive
same,Potency,[6],inactive
same,outcome,[4],inactive
CCOC(=O)N1CCC(=C2c3ccc(Cl)cc3CCc3cccnc32)CC1,Potency,[1],inactive
same,Potency,[9],15.8 µM (active)
same,Potency,[3],inactive
same,outcome,[4],inactive
NC(=O)c1cnccn1,Potency,[1],inactive
same,outcome,[2],inactive
same,Potency,[8],inactive
same,Potency,[3],inactive
same,outcome,[4],inactive
same,outcome,[7],inactive
